Data from PubChem BioAssay (Tox21).
Values joined by “and” are separate entries in the source; they are usually repeats but may differ in a detail not shown here. Identical values can stand only once. Records with an inconclusive call do not appear. A call without a number means that no potency is given here. Active and inactive are the calls of the source. Calls follow the shape of the full dose curve.

assay: qHTS assay to identify small molecule agonists of H2AX - cell viability counter screen (AID 1224847); settings: CHO-K1 viability, CellTiter-Glo luminescence, 3 h; series mostly up to 154 µM; also: nearly all actives have a fitted effect of over 30% in size
In short: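 Counter-screen for viability: CellTiter-Glo ATP luminescence read after 3 h compound treatment (15-point titration, 0.76% DMSO final) of CHO-K1 cells at 37C, with 30 min room-temperature reagent incubation.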
Potency is read from the fitted curve at half-maximal effect.

Row | SMILES | Potency
1 | O=C(O)c1cc(=O)[nH]c(=O)[nH]1 | inactive
2 | COc1cc([C@H]2Oc3cc([C@H]4Oc5cc(O)cc(O)c5C(=O)[C@@H]4O)ccc3O[C@@H]2CO)ccc1O | inactive
3 | CC1=CC(C)(C)Nc2ccccc21 | inactive
4 | COCCOCCOCCO | inactive
5 | O=C1CCc2ccccc2O1 | inactive
6 | O=[Se](O)O | inactive
7 | FC(F)(F)C(Cl)Br (stereo unspecified) | inactive
8 | C=CCOC(=O)C(=C)C | inactive
9 | C=CC(=O)OCCCC | inactive
10 | C[C@]12C=CC(=O)C=C1CC[C@H]1[C@@H]3C[C@@H](O)[C@](O)(C(=O)CO)[C@@]3(C)C[C@H](O)[C@@]12F | inactive
11 | O=C(O)c1ccc(O)cc1 | inactive
12 | CC(=O)Oc1ccc(C(c2ccc(OC(C)=O)cc2)c2ccccn2)cc1 | inactive
13 | CCO[Si](CCCNC(N)=O)(OCC)OCC | inactive
14 | CCCCCC=O | inactive
15 | IC(I)I | inactive
16 | CN1CCOCC1 | inactive
17 | COC(=O)C(C)Oc1ccc(Oc2ncc(C(F)(F)F)cc2Cl)cc1 (stereo unspecified) | inactive
18 | OCCNCCO | inactive
19 | NCCOCCO | inactive
20 | Cc1ccc(C(C)(C)C)c(O)c1 | 97.5 µM (active) and 89.8 µM (active)
21 | CC(C)=CCO | inactive
22 | CC(=O)Oc1c(C)c(C)c2c(c1C)CC[C@@](C)(CCC[C@H](C)CCC[C@H](C)CCCC(C)C)O2 | inactive
23 | Oc1c(Cl)ccc(Cl)c1Cl | inactive
24 | O=C(O)CCCCCCCCCCCC(=O)O | inactive
25 | c1ccc2c(c1)ccc1ncccc12 | inactive
26 | CCC(=O)O[C@H]1[C@H](O[C@@H]2[C@@H](C)[C@H](O[C@H]3C[C@@](C)(OC)[C@@H](O)[C@H](C)O3)[C@@H](C)C(=O)O[C@H](CC)[C@@](C)(O)[C@H](O)[C@@H](C)C(=O)[C@H](C)C[C@@]2(C)O)O[C@H](C)C[C@@H]1N(C)C | inactive
